Test results from the supplement of paper PMC10849652.
The full data set covers some 7,900 targets. This sample favours those with a hit. About 0.6% of all pairs of compound and target were hits. A number with no mark means an inactive call.

Legend:
Assay in all cases: log2 fold change, soluble protein after heating vs DMSO (PISA); higher = thermal stabilisation; K562 cells, 10 uM, 30 min; active = over 0.2 and 3.5 SD of the protein, either way, in both replicates (recomputed)
[1] = compound: Cc1cccc(CC(=O)N2CCc3c2ccc(-c2cn(C)c4ncnc(N)c24)c3F)n1
How it was run: (§1)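 K562 cells (2×10^6 cells/mL) were treated with 10 μM compound for 30 min, and aliquots were heated for 3 min over 48°C-58°C. Pooled aliquots were extracted in PBS with 0.5% NP-40 at 4°C, and the supernatant after 21,000xg for 90 min was measured by TMTpro 16plex LC-MS/MS with channel sums equalised. Reported thermal stability, relative to control samples and from duplicates, is a log2 fold change.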

[2] = compound: Cc1cn(-c2cc(NC(=O)c3ccc(C)c(Nc4nccc(-c5cccnc5)n4)c3)cc(C(F)(F)F)c2)cn1 [nilotinib]
How it was run: as §1

[3] = compound: Cc1nc(Nc2n[nH]c3c2CN(C(=O)N[C@H](CN(C)C)c2ccccc2)C3(C)C)c2sccc2n1
How it was run: as §1

[4] = compound: Cc1nc(Nc2ncc(C(=O)Nc3c(C)cccc3Cl)s2)cc(N2CCN(CCO)CC2)n1 [dasatinib]
How it was run: as §1

[5] = compound: Cc1ncc(-c2ccnc(Nc3ccc(S(C)(=O)=O)cc3)n2)n1C(C)C
How it was run: as §1

[6] = compound: Cn1cc(-c2ccc3nnc(C(F)(F)c4ccc5ncccc5c4)n3n2)cn1
How it was run: as §1

[7] = compound: FC(F)(F)c1ccc(/C=C/c2nc(COc3ccc(CCCCn4ccnn4)cc3)co2)cc1 [mubritinib]
How it was run: as §1

[8] = compound: NC(=O)Nc1cc(-c2cccc(F)c2)sc1C(=O)N[C@H]1CCCNC1
How it was run: as §1

[9] = compound: NC1(c2ccc(-c3nc4ccn5c(=O)[nH]nc5c4cc3-c3ccccc3)cc2)CCC1
How it was run: as §1

[10] = compound: Nc1ccccc1NC(=O)c1ccc(CNC(=O)OCc2cccnc2)cc1 [entinostat]
How it was run: as §1

[11] = compound: O=C(CCCCCCC(=O)Nc1ccccc1)NO [vorinostat]
How it was run: as §1

[12] = compound: O=C(CCCCCCNC(=O)c1cnc(N(c2ccccc2)c2ccccc2Cl)nc1)NO [citarinostat]
How it was run: as §1

[13] = compound: O=C(O)c1ccc2c(c1)nc(Nc1cccc(Cl)c1)c1ccncc12 [silmitasertib]
How it was run: as §1

[14] = compound: O=C1NC(=O)C(c2cnc3ccccn23)=C1c1cn2c3c(cc(F)cc13)CN(C(=O)N1CCCCC1)CC2
How it was run: as §1

[15] = compound: c1cc(OCCN2CCCCC2)cc(-c2n[nH]c3ccc(-c4nnc[nH]4)cc23)c1
How it was run: as §1

[16] = compound: Cc1ccc(NC(=O)c2ccc(CN3CC[C@H](N(C)C)C3)c(C(F)(F)F)c2)cc1Nc1nccc(-c2cncnc2)n1 [bafetinib]
How it was run: as §1

[17] = compound: Cn1cncc1[C@@](N)(c1ccc(Cl)cc1)c1ccc2c(c1)c(-c1cccc(Cl)c1)cc(=O)n2C [tipifarnib]
How it was run: as §1

[18] = compound: NC(=O)c1cnc(N[C@@H]2CCCC[C@@H]2N)nc1Nc1cccc(-n2nccn2)c1
How it was run: as §1

[19] = compound: NCC(=O)Nc1ccc(-n2nc(C(F)(F)F)cc2-c2ccc3c(ccc4ccccc43)c2)cc1
How it was run: as §1

[20] = compound: Cn1cc(-c2ccc3c(c2)CCN3C(=O)Cc2cccc(C(F)(F)F)c2)c2c(N)ncnc21
How it was run: as §1

DCAF4 (UniProt Q8WV16)
log2 fold change [1]: -0.423 (active) | log2 fold change [2]: -0.204 | log2 fold change [3]: -0.007 | log2 fold change [4]: 0.11 | log2 fold change [5]: -0.093 | log2 fold change [6]: 0.079 | log2 fold change [7]: 0.094 | log2 fold change [8]: -0.046 | log2 fold change [9]: -0.127 | log2 fold change [10]: 0.005 | log2 fold change [11]: 0.238 | log2 fold change [12]: -0.1 | log2 fold change [13]: 0.066 | log2 fold change [14]: -0.096 | log2 fold change [15]: -0.094

DDX11 (UniProt Q96FC9)
log2 fold change [16]: -0.012 | log2 fold change [2]: 0.098 | log2 fold change [3]: 0.033 | log2 fold change [4]: 0.061 | log2 fold change [5]: 0.098 | log2 fold change [6]: -0.132 | log2 fold change [17]: 0.005 | log2 fold change [7]: -0.015 | log2 fold change [8]: -0.1 | log2 fold change [18]: -0.099 | log2 fold change [9]: -0.061 | log2 fold change [19]: 0.032 | log2 fold change [10]: -0.009 | log2 fold change [13]: 0.191 | log2 fold change [14]: -0.007

ENTPD7 (UniProt Q9NQZ7)
log2 fold change [16]: -0.165 | log2 fold change [2]: -0.104 | log2 fold change [3]: -0.17 | log2 fold change [4]: -0.235 | log2 fold change [5]: 0.056 | log2 fold change [17]: 0.163 | log2 fold change [7]: 0.097 | log2 fold change [8]: 0.024 | log2 fold change [9]: -0.052 | log2 fold change [10]: 0.236 | log2 fold change [12]: 0.131 | log2 fold change [13]: -0.357 | log2 fold change [14]: -0.098 | log2 fold change [15]: -0.138

ERF (UniProt P50548)
Sequence of UniProt P50548 (P50548 whole entry, looked up): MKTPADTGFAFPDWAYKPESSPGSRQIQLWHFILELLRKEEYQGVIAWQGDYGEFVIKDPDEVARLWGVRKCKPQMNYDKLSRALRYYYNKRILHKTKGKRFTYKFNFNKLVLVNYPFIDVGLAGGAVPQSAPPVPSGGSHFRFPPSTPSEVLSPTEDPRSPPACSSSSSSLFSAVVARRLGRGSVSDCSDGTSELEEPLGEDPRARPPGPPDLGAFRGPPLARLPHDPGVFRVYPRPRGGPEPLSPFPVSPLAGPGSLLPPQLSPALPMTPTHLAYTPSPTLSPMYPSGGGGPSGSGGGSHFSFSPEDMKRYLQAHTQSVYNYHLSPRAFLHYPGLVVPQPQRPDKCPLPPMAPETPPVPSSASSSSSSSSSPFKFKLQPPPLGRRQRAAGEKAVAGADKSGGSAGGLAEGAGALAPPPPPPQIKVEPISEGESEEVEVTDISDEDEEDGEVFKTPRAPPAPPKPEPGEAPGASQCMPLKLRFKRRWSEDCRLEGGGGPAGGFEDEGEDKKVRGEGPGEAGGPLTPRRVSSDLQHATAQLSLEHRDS
log2 fold change [1]: 0.194 | log2 fold change [8]: -0.53 | log2 fold change [10]: -0.019 | log2 fold change [11]: 0.023 | log2 fold change [14]: -0.273

F2RL3 (UniProt Q96RI0)
log2 fold change [4]: -0.03 | log2 fold change [20]: -0.051 | log2 fold change [6]: 0.043 | log2 fold change [17]: -0.016 | log2 fold change [18]: 0.003 | log2 fold change [19]: -0.085

EID1 (UniProt Q9Y6B2)
log2 fold change [1]: -0.438 | log2 fold change [2]: -0.022 | log2 fold change [3]: -0.084 | log2 fold change [5]: -0.032 | log2 fold change [17]: -0.097 | log2 fold change [7]: 0.208 | log2 fold change [8]: -0.078 | log2 fold change [9]: -0.055 | log2 fold change [10]: 0.086 | log2 fold change [11]: -0.457 | log2 fold change [13]: -0.156 | log2 fold change [14]: -0.652

ELOVL7 (UniProt A1L3X0)
Sequence of UniProt A1L3X0 (A1L3X0 whole entry, looked up): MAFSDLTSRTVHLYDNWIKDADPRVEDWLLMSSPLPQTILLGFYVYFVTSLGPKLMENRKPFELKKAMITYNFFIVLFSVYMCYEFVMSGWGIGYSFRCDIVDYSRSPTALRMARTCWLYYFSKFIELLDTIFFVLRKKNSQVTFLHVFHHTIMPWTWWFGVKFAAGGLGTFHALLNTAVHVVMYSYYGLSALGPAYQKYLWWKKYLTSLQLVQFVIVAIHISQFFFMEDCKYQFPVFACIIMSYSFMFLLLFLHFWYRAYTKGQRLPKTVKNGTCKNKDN
log2 fold change [4]: -0.088 | log2 fold change [20]: -0.057 | log2 fold change [18]: -0.001 | log2 fold change [14]: -0.09

EHBP1 (UniProt Q8NDI1)
Sequence of UniProt Q8NDI1 (Q8NDI1 whole entry, looked up): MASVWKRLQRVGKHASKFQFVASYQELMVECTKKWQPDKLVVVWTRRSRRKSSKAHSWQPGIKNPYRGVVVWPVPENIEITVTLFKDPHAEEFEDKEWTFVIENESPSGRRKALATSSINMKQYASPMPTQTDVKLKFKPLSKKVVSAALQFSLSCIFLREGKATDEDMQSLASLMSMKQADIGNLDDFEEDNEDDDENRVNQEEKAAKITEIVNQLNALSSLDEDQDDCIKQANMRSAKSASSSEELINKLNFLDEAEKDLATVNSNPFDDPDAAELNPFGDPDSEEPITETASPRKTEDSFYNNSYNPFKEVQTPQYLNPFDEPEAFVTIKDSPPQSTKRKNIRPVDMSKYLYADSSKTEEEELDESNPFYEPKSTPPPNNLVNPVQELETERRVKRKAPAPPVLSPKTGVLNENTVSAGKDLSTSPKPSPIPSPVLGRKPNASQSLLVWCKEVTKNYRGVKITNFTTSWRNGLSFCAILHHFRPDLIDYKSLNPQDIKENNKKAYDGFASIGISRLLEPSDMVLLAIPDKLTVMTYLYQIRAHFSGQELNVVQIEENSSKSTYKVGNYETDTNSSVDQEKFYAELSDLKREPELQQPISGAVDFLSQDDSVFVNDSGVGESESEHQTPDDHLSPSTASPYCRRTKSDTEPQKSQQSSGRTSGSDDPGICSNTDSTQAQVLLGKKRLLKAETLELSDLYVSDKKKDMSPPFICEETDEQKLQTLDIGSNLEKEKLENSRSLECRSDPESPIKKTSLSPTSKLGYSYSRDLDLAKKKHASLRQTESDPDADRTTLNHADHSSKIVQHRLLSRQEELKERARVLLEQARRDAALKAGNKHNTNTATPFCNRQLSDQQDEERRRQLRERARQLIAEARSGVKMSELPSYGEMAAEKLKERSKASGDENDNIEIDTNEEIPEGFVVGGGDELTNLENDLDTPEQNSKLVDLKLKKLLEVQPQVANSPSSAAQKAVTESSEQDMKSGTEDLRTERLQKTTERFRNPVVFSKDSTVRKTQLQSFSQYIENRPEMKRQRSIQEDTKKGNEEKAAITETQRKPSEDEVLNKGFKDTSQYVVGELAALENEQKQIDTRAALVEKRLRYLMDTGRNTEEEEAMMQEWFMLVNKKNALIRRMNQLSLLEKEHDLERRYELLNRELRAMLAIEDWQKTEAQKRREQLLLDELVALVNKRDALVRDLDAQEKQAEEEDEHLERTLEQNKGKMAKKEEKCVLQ
log2 fold change [1]: -0.154 | log2 fold change [20]: -0.076 | log2 fold change [7]: -0.586 (active) | log2 fold change [18]: -0.092 | log2 fold change [9]: 0.017 | log2 fold change [11]: -0.034 | log2 fold change [12]: -0.009 | log2 fold change [13]: 0.087 | log2 fold change [15]: -0.14

DDX27 (UniProt Q96GQ7)
log2 fold change [1]: -0.093 | log2 fold change [2]: -0.193 | log2 fold change [3]: -0.051 | log2 fold change [4]: 0.21 | log2 fold change [5]: 0.3 | log2 fold change [20]: -0.313 | log2 fold change [6]: -0.151 | log2 fold change [7]: -0.146 | log2 fold change [8]: 0.002 | log2 fold change [18]: 0.04 | log2 fold change [9]: 0.198 | log2 fold change [19]: 0.123 | log2 fold change [10]: -0.106 | log2 fold change [11]: -0.039 | log2 fold change [12]: -0.103 | log2 fold change [13]: 0.087 | log2 fold change [14]: 0.326 | log2 fold change [15]: -0.218

EPHB4 (UniProt P54760)
log2 fold change [6]: -0.051 | log2 fold change [17]: -0.257 | log2 fold change [7]: 0.176 | log2 fold change [8]: -0.207 | log2 fold change [9]: -0.102 | log2 fold change [10]: 0.122 | log2 fold change [13]: 0.18

FAM135A (UniProt Q9P2D6)
log2 fold change [2]: 0.054 | log2 fold change [3]: -0.138 | log2 fold change [5]: -0.054 | log2 fold change [8]: 0.069 | log2 fold change [19]: -0.024 | log2 fold change [10]: -0.03 | log2 fold change [14]: -0.088

FAM193B (UniProt Q96PV7)
log2 fold change [16]: 0.19 | log2 fold change [4]: -0.01 | log2 fold change [20]: 0.171 | log2 fold change [17]: -0.027 | log2 fold change [8]: 0.22 | log2 fold change [18]: -0.053 | log2 fold change [19]: -0.014 | log2 fold change [10]: 0.25 | log2 fold change [12]: 0.032 | log2 fold change [14]: 0.149 | log2 fold change [15]: -0.205

DNAJB1 (UniProt M0R128)
log2 fold change [16]: -0.252 | log2 fold change [20]: -0.022 | log2 fold change [19]: -0.151

EIF3J isoform 2 (UniProt O75822)
log2 fold change [16]: -0.033 | log2 fold change [2]: -0.101 | log2 fold change [3]: -0.016 | log2 fold change [4]: 0.017 | log2 fold change [5]: -0.013 | log2 fold change [17]: 0.078 | log2 fold change [7]: 0.1 | log2 fold change [8]: -0.094 | log2 fold change [18]: -0.197 | log2 fold change [9]: -0.102 | log2 fold change [19]: 0.023 | log2 fold change [10]: -0.041 | log2 fold change [13]: -0.11 | log2 fold change [14]: 0.002

DHRS13 (UniProt Q6UX07)
log2 fold change [1]: -0.208 | log2 fold change [2]: 0.197 | log2 fold change [3]: -0.153 | log2 fold change [4]: 0.005 | log2 fold change [5]: -0.106 | log2 fold change [20]: 0.021 | log2 fold change [6]: -0.168 | log2 fold change [7]: 0.049 | log2 fold change [8]: 0.182 | log2 fold change [18]: -0.012 | log2 fold change [9]: 0.102 | log2 fold change [19]: 0.156 | log2 fold change [10]: 0.043 | log2 fold change [11]: -0.013 | log2 fold change [12]: 0.1 | log2 fold change [13]: 0.087 | log2 fold change [15]: -0.06

DENND1A isoform 6 (UniProt Q8TEH3)
Sequence of UniProt Q8TEH3 (Q8TEH3 whole entry, looked up): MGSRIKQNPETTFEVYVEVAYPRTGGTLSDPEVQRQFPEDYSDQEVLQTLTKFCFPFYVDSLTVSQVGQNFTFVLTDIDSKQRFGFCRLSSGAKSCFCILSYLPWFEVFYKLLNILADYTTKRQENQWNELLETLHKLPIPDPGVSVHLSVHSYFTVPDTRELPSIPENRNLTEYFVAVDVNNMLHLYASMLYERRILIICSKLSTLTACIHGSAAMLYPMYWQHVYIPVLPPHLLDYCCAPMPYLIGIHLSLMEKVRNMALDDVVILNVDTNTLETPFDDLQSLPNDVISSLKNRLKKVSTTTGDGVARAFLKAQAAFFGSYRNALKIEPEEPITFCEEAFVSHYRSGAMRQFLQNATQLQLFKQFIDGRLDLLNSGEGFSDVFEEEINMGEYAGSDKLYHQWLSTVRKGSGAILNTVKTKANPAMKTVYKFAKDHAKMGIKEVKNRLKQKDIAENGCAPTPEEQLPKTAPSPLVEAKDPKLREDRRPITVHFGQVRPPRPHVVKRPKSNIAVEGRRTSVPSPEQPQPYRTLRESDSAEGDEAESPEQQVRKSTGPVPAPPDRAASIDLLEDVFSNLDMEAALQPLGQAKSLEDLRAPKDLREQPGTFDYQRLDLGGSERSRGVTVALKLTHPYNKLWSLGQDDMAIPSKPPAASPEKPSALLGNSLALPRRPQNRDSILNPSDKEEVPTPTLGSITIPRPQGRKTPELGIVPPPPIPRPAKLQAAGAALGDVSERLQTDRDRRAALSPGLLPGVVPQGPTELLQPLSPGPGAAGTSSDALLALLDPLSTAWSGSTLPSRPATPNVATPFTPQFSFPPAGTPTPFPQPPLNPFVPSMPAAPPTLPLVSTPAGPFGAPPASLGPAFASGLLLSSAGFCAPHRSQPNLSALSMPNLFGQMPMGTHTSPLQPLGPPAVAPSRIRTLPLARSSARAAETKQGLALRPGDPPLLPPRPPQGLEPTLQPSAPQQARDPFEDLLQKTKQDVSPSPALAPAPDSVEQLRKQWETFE
log2 fold change [16]: -0.086 | log2 fold change [17]: -0.113 | log2 fold change [19]: -0.119

ENTR1 (UniProt Q96C92)
log2 fold change [4]: 0.003 | log2 fold change [17]: 0.259 | log2 fold change [19]: -0.284

ELAC1 (UniProt Q9H777)
Sequence of UniProt Q9H777 (Q9H777 whole entry, looked up): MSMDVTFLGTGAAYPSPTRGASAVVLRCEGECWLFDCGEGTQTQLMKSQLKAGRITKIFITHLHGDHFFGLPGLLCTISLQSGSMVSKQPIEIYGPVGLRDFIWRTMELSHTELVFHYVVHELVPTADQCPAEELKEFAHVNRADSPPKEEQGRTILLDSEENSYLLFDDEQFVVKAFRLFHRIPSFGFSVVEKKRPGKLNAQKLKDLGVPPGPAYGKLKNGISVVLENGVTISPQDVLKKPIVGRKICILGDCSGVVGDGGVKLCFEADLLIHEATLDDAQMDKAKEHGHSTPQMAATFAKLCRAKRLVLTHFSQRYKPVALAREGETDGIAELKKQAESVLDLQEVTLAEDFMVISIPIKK
log2 fold change [1]: 0.124 | log2 fold change [2]: 0.145 | log2 fold change [3]: -0.111 | log2 fold change [4]: -0.073 | log2 fold change [5]: -0.103 | log2 fold change [20]: -0.032 | log2 fold change [17]: 0.036 | log2 fold change [8]: 0.014 | log2 fold change [18]: 0.053 | log2 fold change [19]: -0.082 | log2 fold change [10]: -0.202 | log2 fold change [11]: 0.285 | log2 fold change [12]: 0.05 | log2 fold change [14]: 0.075 | log2 fold change [15]: -0.05

DDX46, A0A0C4DG89
log2 fold change [2]: 0.151 | log2 fold change [3]: -0.322 | log2 fold change [5]: 0.032 | log2 fold change [7]: 0.242 | log2 fold change [9]: -0.177 | log2 fold change [13]: -0.288 | log2 fold change [14]: -0.148

EIF4G1 (UniProt Q04637)
Sequence of UniProt Q04637 (Q04637 whole entry, looked up): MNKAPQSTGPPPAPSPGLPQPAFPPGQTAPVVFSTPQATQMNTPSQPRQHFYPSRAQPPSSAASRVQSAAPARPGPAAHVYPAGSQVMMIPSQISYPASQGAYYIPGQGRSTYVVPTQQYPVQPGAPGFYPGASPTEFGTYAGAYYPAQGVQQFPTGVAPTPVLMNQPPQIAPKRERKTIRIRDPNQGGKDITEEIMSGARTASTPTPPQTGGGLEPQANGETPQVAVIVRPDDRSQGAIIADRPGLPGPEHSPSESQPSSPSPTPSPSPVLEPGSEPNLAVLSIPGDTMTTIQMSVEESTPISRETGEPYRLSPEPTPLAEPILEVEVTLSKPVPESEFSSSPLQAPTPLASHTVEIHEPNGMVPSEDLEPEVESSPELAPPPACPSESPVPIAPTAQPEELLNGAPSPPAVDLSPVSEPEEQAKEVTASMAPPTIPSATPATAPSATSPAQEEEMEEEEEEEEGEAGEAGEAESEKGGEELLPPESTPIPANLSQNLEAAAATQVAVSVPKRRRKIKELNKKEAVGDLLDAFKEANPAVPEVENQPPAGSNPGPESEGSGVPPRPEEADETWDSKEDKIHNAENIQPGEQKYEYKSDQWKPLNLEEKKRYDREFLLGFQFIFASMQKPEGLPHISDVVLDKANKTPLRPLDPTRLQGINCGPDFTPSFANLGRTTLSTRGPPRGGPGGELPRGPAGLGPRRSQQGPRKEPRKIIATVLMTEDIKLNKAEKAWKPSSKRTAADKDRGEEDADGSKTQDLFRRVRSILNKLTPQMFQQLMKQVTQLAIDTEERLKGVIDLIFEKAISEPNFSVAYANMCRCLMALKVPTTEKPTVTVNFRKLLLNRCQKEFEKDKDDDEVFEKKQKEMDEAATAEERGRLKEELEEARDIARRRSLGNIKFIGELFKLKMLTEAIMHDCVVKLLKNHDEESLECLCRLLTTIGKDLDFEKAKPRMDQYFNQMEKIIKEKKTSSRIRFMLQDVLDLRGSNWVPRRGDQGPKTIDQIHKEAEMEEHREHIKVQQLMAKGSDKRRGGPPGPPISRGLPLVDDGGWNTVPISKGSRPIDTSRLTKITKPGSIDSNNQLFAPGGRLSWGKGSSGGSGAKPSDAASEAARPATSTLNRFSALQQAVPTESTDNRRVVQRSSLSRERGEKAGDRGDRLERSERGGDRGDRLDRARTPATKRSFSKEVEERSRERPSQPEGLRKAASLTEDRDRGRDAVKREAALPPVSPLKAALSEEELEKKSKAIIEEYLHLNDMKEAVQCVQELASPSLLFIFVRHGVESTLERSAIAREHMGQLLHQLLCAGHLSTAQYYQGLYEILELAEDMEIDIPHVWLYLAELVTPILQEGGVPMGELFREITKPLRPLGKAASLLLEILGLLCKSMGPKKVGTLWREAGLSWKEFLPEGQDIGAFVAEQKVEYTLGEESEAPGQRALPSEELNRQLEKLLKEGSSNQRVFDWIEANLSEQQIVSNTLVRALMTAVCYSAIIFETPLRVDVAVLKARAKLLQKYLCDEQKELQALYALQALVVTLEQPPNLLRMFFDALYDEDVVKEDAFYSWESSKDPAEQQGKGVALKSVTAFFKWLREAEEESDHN
log2 fold change [1]: 0.017 | log2 fold change [4]: -0.191 | log2 fold change [20]: -0.032 | log2 fold change [18]: -0.14 | log2 fold change [19]: -0.075 | log2 fold change [11]: 0.085

FADS1 (UniProt F5GYH4)
log2 fold change [16]: 0.034 | log2 fold change [19]: -0.191

DCP2 (UniProt Q8IU60)
log2 fold change [4]: 0.02 | log2 fold change [20]: -0.021 | log2 fold change [6]: -0.033 | log2 fold change [17]: -0.112 | log2 fold change [8]: -0.076 | log2 fold change [18]: 0.009 | log2 fold change [19]: -0.079 | log2 fold change [10]: 0.048 | log2 fold change [14]: 0.048

DBNL (UniProt Q9UJU6)
log2 fold change [20]: 0.308
